Laboratory results as given in PubChem BioAssay (NCI).
This is part of a sample that, as a whole, favours compounds with a hit. Of some 83,000 tested, about 20% had one in any assay.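 48-hour exposure, single concentration, 96-well plates; percent growth endpoint where 0 means no net growth. Active: below 10.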 Calls of active or inactive are those of the source.

What was measured:
Assay in all cases: NCI-60 one-dose screen, 48 h (100 = growth as untreated, 0 = no growth, -100 = all killed)
Conditions in all cases: 10 µM unless noted
[1] = test system: DU-145 prostate
[2] = test system: K-562 leukemia
[3] = test system: MALME-3M melanoma
[4] = test system: MDA-MB-231 breast
[5] = test system: RXF 393 renal
[6] = test system: SF-268 CNS
[7] = test system: SF-295 CNS
[8] = test system: SF-539 CNS
[9] = test system: UACC-257 melanoma
[10] = test system: M14 melanoma
[11] = test system: HCT-15 colon
[12] = test system: HT29 colon
[13] = test system: SNB-75 CNS
[14] = test system: SNB-19 CNS
[15] = test system: U251 CNS
[16] = test system: PC-3 prostate
[17] = test system: SK-MEL-5 melanoma
[18] = test system: UACC-62 melanoma
[19] = test system: LOX IMVI melanoma
[20] = test system: SK-MEL-28 melanoma

Measured: growth

CCn1cnc2c1c(=O)[nH]c(=O)n2CC1CCC(CNS(=O)(=O)c2ccc(OC3CCOCC3)c(F)c2)CC1 (stereo not given)
active: [13] 7.93%
inactive: [1] 76.8% | [2] 39.2% | [3] 58.2% | [4] 47.8% | [5] 53.1% | [6] 82.8% | [7] 58.5% | [8] 54.7% | [9] 59.8% | [10] 48.5% | [11] 86.6% | [12] 37.8% | [14] 59% | [15] 67.9% | [16] 45.9% | [17] 60.1% | [18] 24.1% | [19] 38.4% | [20] 64.1%

O=[N+]([O-])c1ccccc1NCSc1ccc(Cl)cc1
inactive: [1] 102% | [2] 93.1% | [3] 87.5% | [4] 90% | [5] 88.9% | [6] 84.2% | [7] 77.4% | [8] 107% | [9] 95.8% | [10] 102% | [11] 89.7% | [12] 108% | [13] 87.3% | [14] 103% | [15] 85.8% | [16] 56.2% | [17] 99.9% | [18] 89.2% | [19] 52.7% | [20] 107%

COc1ccc(-c2[nH]ncc2-c2cc3c(c(OC)c2)OCC(=O)N3)cc1
active: [4] 7.86% | [5] -35.1% | [7] 9.29% | [8] -23.9% | [13] -20.2%
inactive: [1] 14.8% | [2] 12.6% | [3] 57.3% | [6] 54% | [9] 59.8% | [10] 11.6% | [11] 23.7% | [12] 37.2% | [14] 24.7% | [15] 11.3% | [16] 17.6% | [17] 11.9% | [18] 25.3% | [19] 41.7% | [20] 57.6%

O=C(/C=C/c1cccc2ccccc12)c1ccc(NC(=O)c2ccccc2CN2C(=O)c3ccccc3C2=O)cc1
inactive: [1] 42.7% | [2] 20.2% | [3] 79.6% | [4] 58.4% | [5] 91.5% | [6] 75.4% | [7] 96.4% | [8] 90.2% | [9] 88% | [10] 72.8% | [11] 54.2% | [12] 41.7% | [13] 61.2% | [14] 76.7% | [15] 64.5% | [16] 74% | [17] 87.9% | [18] 69.3% | [19] 60.9% | [20] 96.7%

O=C(Cc1ccc(F)c(Cl)c1)Nc1cc(C2(C(F)(F)F)CC2)nn1CC1CCCCC1
inactive: [1] 20.9% | [2] 11.1% | [10] 17.1% | [14] 14.7% | [19] 11.6% | [20] 19.7%
active: [3] -24.1% | [4] -60.3% | [5] -28.7% | [6] 9.97% | [7] 1.21% | [8] 8.62% | [9] -9.88% | [11] 5.75% | [12] 8.71% | [13] -8.19% | [15] 1.68% | [16] 0.348% | [17] -74.5% | [18] 0.508%

CN1C(=O)N(C)C2Nn3c(s/c(=C\c4ccccc4)c3=O)=NC21 (stereo not given)
inactive: [1] 106% | [2] 92.8% | [3] 101% | [4] 98.1% | [5] 106% | [6] 93.9% | [7] 104% | [8] 100% | [9] 94.1% | [10] 97.8% | [11] 93.1% | [12] 106% | [13] 71.4% | [14] 95.6% | [15] 96.2% | [16] 101% | [17] 101% | [18] 90.9% | [19] 92.6% | [20] 105%

CCCCn1c(-c2ccc(-c3nc(-c4ccc(Cl)cc4)no3)cc2)nc(-c2ccccc2)c1-c1ccccc1
inactive: [1] 93.4% | [2] 58.9% | [3] 92% | [4] 79.9% | [5] 101% | [6] 95.5% | [7] 79% | [8] 85.5% | [9] 97.8% | [10] 94.4% | [11] 77.2% | [12] 90.2% | [13] 80.5% | [14] 83.5% | [15] 87% | [16] 70.4% | [17] 97.9% | [18] 71.5% | [19] 31.3% | [20] 90.8%

O=C(Nc1ccc(OS(=O)(=O)c2ccc(F)cc2)cc1)c1ccc(Cl)cc1
inactive: [1] 107% | [2] 81.1% | [3] 96.9% | [4] 104% | [5] 109% | [6] 101% | [7] 105% | [8] 108% | [9] 100% | [10] 98% | [11] 89.9% | [12] 80.1% | [13] 114% | [14] 99.4% | [15] 100% | [16] 91.8% | [17] 90.8% | [18] 96% | [19] 98.7% | [20] 107%

CNC(=O)c1[nH]cc(-c2ccccc2)c1-c1cc(OC)c2c(c1OC)OCO2
inactive: [1] 106% | [2] 98.7% | [3] 105% | [4] 96.2% | [5] 94.1% | [6] 93.6% | [7] 106% | [8] 102% | [9] 101% | [10] 98.3% | [11] 104% | [12] 91.5% | [13] 70.9% | [14] 90.6% | [15] 96% | [16] 98.3% | [17] 105% | [18] 90.8% | [19] 98.5% | [20] 108%

CCOC(=O)c1cn2ncnc(Oc3ccc(NC(=O)NCCN4CCOCC4)c(Cl)c3)c2c1C
inactive: [1] 109% | [2] 98.3% | [3] 91.5% | [4] 100% | [5] 94.2% | [6] 94.9% | [7] 98.4% | [8] 95.6% | [9] 95.8% | [10] 91.3% | [11] 96.3% | [12] 104% | [13] 76.8% | [14] 95.1% | [15] 98.4% | [16] 91.2% | [17] 98.5% | [18] 97.6% | [19] 99.7% | [20] 97.1%

CCOC(=O)C1=C(N)Oc2c(sc3c(C)cccc23)C1c1ccc(F)cc1 (stereo not given)
active: [2] 4.54% | [5] -7.13% | [7] 0.881% | [8] -1.53% | [11] 6.3% | [12] 2.47% | [13] -4.15%
inactive: [1] 12.1% | [3] 52.7% | [4] 27.8% | [6] 38.2% | [9] 59.2% | [10] 10.6% | [14] 26.3% | [15] 19.4% | [16] 12% | [17] 16.3% | [18] 17.4% | [19] 14% | [20] 56.8%

COc1ccc(-c2cc(-c3cc(OC)c(OC)c(OC)c3)nc(N3CCOCC3)c2C#N)cc1
inactive: [1] 93.5% | [2] 47.5% | [3] 126% | [4] 75.3% | [5] 52.9% | [6] 83.4% | [7] 69.5% | [8] 76.6% | [9] 74.2% | [10] 90.3% | [11] 66.6% | [12] 76.1% | [13] 72.3% | [14] 86.7% | [15] 64.5% | [16] 62.7% | [17] 75.3% | [18] 57.5% | [19] 74.7% | [20] 56.8%

CN(C)CCN1CCN(c2ncccc2C2Nc3ccccc3-n3cccc32)CC1 (stereo not given)
inactive: [1] 110% | [2] 89.4% | [3] 106% | [4] 93.6% | [5] 101% | [6] 92.3% | [7] 103% | [8] 101% | [9] 101% | [10] 106% | [11] 101% | [12] 101% | [13] 88.3% | [14] 106% | [15] 105% | [16] 102% | [17] 104% | [18] 105% | [19] 99.9% | [20] 105%

CNc1nc2c(s1)C(c1cc(F)ccc1F)CC(=O)N2 (stereo not given)
inactive: [1] 76.3% | [2] 18.5% | [3] 70.2% | [4] 69.6% | [5] 75.5% | [6] 79.3% | [7] 87.4% | [8] 53.8% | [9] 86.7% | [10] 47.3% | [11] 42% | [12] 82.4% | [13] 32.4% | [14] 72.2% | [15] 67.6% | [16] 81.1% | [17] 64.5% | [18] 50.1% | [19] 73.4% | [20] 69.6%

Cc1cccc(NC2=C(Cl)C(=O)c3nc(C)ccc3C2=O)c1
active: [1] -80.2% | [2] 2.91% | [3] -75.3% | [4] -75.1% | [5] -19.8% | [8] -79% | [9] -80.2% | [10] -45% | [11] -54.8% | [13] -64.9% | [17] -93% | [18] -67% | [19] -54.6% | [20] -54.5%
inactive: [6] 58.2% | [7] 12.7% | [12] 115% | [14] 23.7% | [15] 32.8% | [16] 24.6%

COc1cc(C(=O)c2cnc(-c3cccc4[nH]ccc34)[nH]2)cc(OC)c1OC
inactive: [3] 60.8% | [5] 66.7% | [6] 24.5% | [7] 21.6% | [9] 85% | [11] 17.8% | [13] 30.5% | [14] 40.3% | [15] 20.2% | [16] 22.4% | [18] 39.3% | [19] 28.1% | [20] 55.1%
active: [1] 2.85% | [2] 8.88% | [4] -3.5% | [8] 1.12% | [10] -6.97% | [12] 7.58% | [17] -23.6%
